This is a sample that favours compounds with a hit; in the whole collection about 4% have one here.
CF NFkB inh = inhibitors of cystic fibrosis induced NF-kB; KKLEB NF-kB-GFP reporter, PAF-induced, GFP fluorescence overnight; inhibition, % at 5 µM; hit rate 0.86% among 360,000; AID 588850;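 active means at least 50% inhibition at 5 µM, scaled per plate between neutral and stimulator controls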;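 further: PAF is a Pseudomonas aeruginosa culture filtrate used as stimulus; plate controls were PAF-stimulated DMSO wells for no effect and unstimulated DMSO wells for full effect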
KKLEB cytotox = reduces viability of KKLEB cystic fibrosis airway cells. hit rate 0.36% among 360,000. AID 602141. KKLEB CF airway cells viability, ATPlite luminescence, overnight; hits give low values; cells stimulated with P. aeruginosa culture filtrate. activity change (cytotoxicity), % at 5 µM;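 active means corrected activity change at or below -50% at 5 µM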
HIF-2a inh = HIF-2a inhibition. 786-0 RCC cells HIF-2a reporter, luciferase luminescence, overnight. inhibition, % at 18.8 µM. hit rate 0.72% among 360,000. AID 624352;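 active means inhibition of the luminescence signal of 40% or more relative to plate controls, in a single-dose primary screen at 18.75 µM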
TWEAK-Fn14 inh = TWEAK-Fn14 signaling inhibition. TWEAK-stimulated Fn14 reporter cells, luciferase luminescence, 8 h. AID 1159606. hit rate 2% among 360,000. inhibition, % at 10 µM; in the data active means inhibition above about 50%
TROY signal inh = inhibitors of TROY-dependent NF-kB signaling | hit rate 0.98% among 360,000 | inhibition, % at 10 µM | Q293 LMP1-TROYcd NF-kB luciferase reporter, 4 h | AID 1347056;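 active means compounds whose plate-normalised and pattern-corrected inhibition of the luciferase reporter signal at the single screening dose is 50% or more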
Peg3 prom inh = reduces Peg3 promoter-driven luciferase expression in HeLa | HeLa PEG-Prom luciferase reporter, luminescence, overnight | inhibition, % at 20 µM | hit rate 1.7% among 360,000 | AID 588405;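 active means inhibition of at least 50% at 20 µM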
Mdm2-MdmX confirm = confirmation of inhibitors of human Mdm2/MdmX interaction, set 2. shares compounds with HIF-2a inh. hit rate 99% among 740. SaOS-2 split-luciferase Mdm2/MdmX complementation, luminescence. inhibition, % at 8 µM;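 active means mean inhibition of the luminescence signal across two replicates at or above 26 percent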
Target sequence (O15151 whole entry, looked up): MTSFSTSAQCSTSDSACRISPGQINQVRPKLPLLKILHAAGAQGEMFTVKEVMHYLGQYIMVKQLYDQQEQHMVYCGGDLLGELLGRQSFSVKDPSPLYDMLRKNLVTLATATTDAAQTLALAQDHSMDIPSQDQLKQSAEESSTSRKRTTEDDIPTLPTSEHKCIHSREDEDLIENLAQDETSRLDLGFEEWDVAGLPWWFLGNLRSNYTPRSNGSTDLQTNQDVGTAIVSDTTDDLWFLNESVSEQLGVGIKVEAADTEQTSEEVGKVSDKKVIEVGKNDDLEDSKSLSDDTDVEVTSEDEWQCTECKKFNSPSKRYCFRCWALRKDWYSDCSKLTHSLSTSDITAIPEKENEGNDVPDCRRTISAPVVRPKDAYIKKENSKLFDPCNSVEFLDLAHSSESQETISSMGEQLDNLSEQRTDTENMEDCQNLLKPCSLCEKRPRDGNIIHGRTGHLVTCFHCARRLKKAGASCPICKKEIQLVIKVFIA
Target sequence (Q00987 whole entry, looked up): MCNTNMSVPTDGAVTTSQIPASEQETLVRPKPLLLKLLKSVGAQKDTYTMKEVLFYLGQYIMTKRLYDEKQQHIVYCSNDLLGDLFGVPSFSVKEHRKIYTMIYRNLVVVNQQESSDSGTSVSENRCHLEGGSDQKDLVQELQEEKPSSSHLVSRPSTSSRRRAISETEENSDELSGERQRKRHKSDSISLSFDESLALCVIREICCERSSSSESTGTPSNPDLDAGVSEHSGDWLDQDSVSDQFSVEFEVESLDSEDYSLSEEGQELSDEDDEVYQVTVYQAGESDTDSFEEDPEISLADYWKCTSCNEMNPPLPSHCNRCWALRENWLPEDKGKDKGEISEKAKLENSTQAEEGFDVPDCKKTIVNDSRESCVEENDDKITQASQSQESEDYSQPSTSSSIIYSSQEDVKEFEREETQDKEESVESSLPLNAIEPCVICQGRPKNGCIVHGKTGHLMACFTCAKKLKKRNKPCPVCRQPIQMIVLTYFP
HIF-2a conf = confirmation of HIF-2a inhibitors; hit rate 56% among 1,800; AID 651580; 786-0 RCC cells, HIF-2a luciferase reporter luminescence, overnight; shares compounds with HIF-2a inh; inhibition, % at 18.8 µM;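 active means mean inhibition across four replicates of at least 40 percent at the single tested concentration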
HIF-1a cs = inhibits HIF-1a reporter, a counter-screen for HIF-2a inhibitors; shares compounds with HIF-2a inh; MiaPaCa-2 HIF-1a luciferase reporter, desferoxamine, overnight; inhibition, % at 18.8 µM; hit rate 72% among 1,800; AID 651589;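 active means mean inhibition of the reporter signal across four replicates at the single tested dose of 50% or more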
Active calls of the source: *; i = inactive; x = no result given.

SMILES	CF NFkB inh	KKLEB cytotox	HIF-2a inh	TWEAK-Fn14 inh	TROY signal inh	Peg3 prom inh	Mdm2-MdmX confirm	HIF-2a conf	HIF-1a cs
COCCn1c(C)cc(C(=O)COc2cccnc2[N+](=O)[O-])c1C	-3	9	51*	-7	-5	65*	x	65*	71*
CCOC(CNc1ncnc2sc(-c3ccccc3)cc12)OCC	4	-12	-38	-3	-9	-26	x	x	x
COc1ccc(CNCCS(=O)(=O)NCc2ccc(OC)cc2)cc1	-27	19	16	9	-3	-5	x	x	x
CCOC(=O)[C@]12CCC=C1N(Cc1ccccc1)C(=O)[C@H](CC(=O)NCc1ccc(OC)c(OC)c1)C2	x	x	7	3	0	x	x	x	x
Cc1ccc(S(=O)(=O)N2C[C@]3(O)C[C@@H]4C(=O)N(c5ccccc5)C(=O)[C@@H]4C[C@]3(OC(=O)Nc3cccs3)C2)cc1	18	0	6	-14	-9	-7	x	x	x
CCNC(COC(=O)c1ccc([N+](=O)[O-])cc1)C1CCCCC1 (centres undefined)	1	3	-2	12	5	4	x	x	x
COc1ccccc1NC(=O)Nc1nc(CC(=O)NCc2ccc(F)cc2)cs1	14	-8	-37	4	-11	25	x	x	x
C=CCOc1cccc(C(=O)/C=C2/C(=O)Nc3ccccc32)c1	86*	-52*	59*	30	29	85*	x	59*	105*
CC(C)(C)N(Cc1ccc2c(c1)OCO2)C(=O)/C=C\S(=O)c1ccccc1 (centres undefined)	43	-19	69*	88*	28	99*	x	54*	80*
O=C(O)c1cccc(-c2nc3ccccc3[nH]2)c1	1	-5	69*	8	-44	55*	x	55*	-72
COC(=O)CSc1nc(N)c(C#N)c(-c2ccc(O)cc2)c1C#N	12	-9	40*	-13	8	8	x	35	21
O=C(O)COc1ccc(-c2nccc(-c3ccccn3)n2)cc1	-3	-2	87*	61*	21	-40	x	90*	59*
O=C(Nc1ccc(N2CCN(Cc3ccccc3F)CC2)cc1)c1ccc([N+](=O)[O-])o1	81*	-77*	93*	27	15	100*	x	31	105*
Cc1c(CC(=O)NCC(C)C)c(=O)oc2cc3c(cc12)CCC(C)(C)O3	-1	6	-114	-14	-1	-94	x	x	x
Cc1ccc(C(=O)c2cccc(N)c2)cc1C	-8	-14	84*	52*	32	-19	x	93*	56*
COc1ccc2ccccc2c1/C=N/NC(=O)c1ccc(C)nc1	-10	-3	-11	8	8	-3	x	x	x
CCN(CC)S(=O)(=O)c1ccc(N2CCc3ccccc3C2)nc1	25	-5	-79	29	10	-77	x	x	x
Cn1cc([N+](=O)[O-])c(C(=O)Nc2ccn(C34CC5CC(CC(C5)C3)C4)n2)n1	28	-2	49*	-14	-27	7	x	60*	57*
N#C/C(=C\C=C\c1ccccc1[N+](=O)[O-])C(=O)NC1CCCCC1	-40	0	84*	82*	-29	107*	101*	21	104*
C=CCCN([C@H](CO)Cc1ccccc1)S(=O)(=O)c1ccccc1Br	-8	8	-83	-35	-50	-108	x	x	x
Cc1oc(-c2cccc(Cl)c2)nc1CSCC(=O)O	-8	0	43*	17	26	16	x	35	32
Cc1noc(C)c1CSCC(=O)Nc1ccccc1N1CCCC1	-4	19	14	0	11	13	x	x	x
CC(C)(C)NC(=O)C(CCc1ccccc1)n1c(=O)c(-c2cc3ccccc3[nH]2)nc2ccccc21 (centres undefined)	x	x	8	x	x	x	x	x	x
O=C(O)c1ccc(NC2=C(Cl)C(=O)c3ccccc3C2=O)cc1	92*	-89*	94*	43	42	109*	101*	x	x
CCc1nc(Nc2cccc(F)c2)c2oc3ccccc3c2n1	-7	-2	-26	15	18	8	x	x	x
SMILES	CF NFkB inh	KKLEB cytotox	HIF-2a inh	TWEAK-Fn14 inh	TROY signal inh	Peg3 prom inh	Mdm2-MdmX confirm	HIF-2a conf	HIF-1a cs
CCN(CC)Cc1c(O)ccc2c([N+](=O)[O-])c(C)n(-c3ccc(OC)cc3)c12	82*	-23	25	74*	36	12	84*	x	x
N#CC1=C(c2ccccc2)/C(=C/c2ccccc2)OC1=O	42	-7	89*	83*	-6	104*	x	4	106*
COc1ccc(C(C(=O)NCc2ccccc2)N(Cc2ccco2)C(=O)c2snc(C(N)=O)c2N)cc1 (centres undefined)	30	12	14	20	21	46	x	x	x
CCc1nc2c(OCCOc3ccc(F)cc3)cccn2c1N(C)C(=O)CC(C)C	3	-14	5	9	3	2	x	x	x
Cc1nc2ccc(NC(=O)c3nn(CC(C)C)c(=O)c4ccccc34)cc2s1	-13	4	-47	-8	-3	-43	93*	x	x
C(#CC12CC3CC(CC(C3)C1)C2)CN1CCOCC1	4	-4	41*	1	20	2	x	4	-6
CCCCn1c(N)c(N(CCOC)C(=O)c2cccc(-n3cnnn3)c2)c(=O)[nH]c1=O	10	-2	6	2	0	6	x	x	x
CC(NC(=O)c1ccccc1)C(=O)OCC(=O)c1c(N)n(C)c(=O)n(C)c1=O (centres undefined)	3	-4	3	5	1	5	x	x	x
CCOc1ccc(CCNC(=O)COC(=O)c2cccnc2SC)cc1OCC	9	-11	8	-4	16	1	x	x	x
CCOc1ccc(N=C(NN)c2ccc3ccccc3n2)cc1	8	-5	49*	94*	87*	3	x	45*	66*
Cc1ccc(-n2nc3ccc(N)cc3n2)c(C)c1	-37	5	56*	87*	-9	-174	x	76*	17
Cc1ccc(S(=O)(=O)/N=C(\Sc2ccccc2)c2ccccc2)cc1	1	3	43*	9	6	56*	x	56*	49
